Data taken from PubChem BioAssay (NCI).
The panel holds about 79,000 compounds, 15% with a hit somewhere; the sample as a whole holds those more often. The source made the active and inactive calls. Cut-off read from the data, not from the text of the source: active = growth inhibition above about 70%; inactive = the rest.

What was measured:
[1] = NCI Yeast Anticancer Drug Screen. Data for the rad50 strain (AID 155);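 note: 0% = growth of vehicle-only cultures of the same strain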; settings: S. cerevisiae rad50 strain growth inhibition, stronger effect = higher value
In short: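 Growth of the mutant yeast was measured after compound exposure and referenced to vehicle-treated cultures.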

[2] = NCI Yeast Anticancer Drug Screen. Data for the mec2-1 strain (AID 157); settings: S. cerevisiae mec2-1 strain, stronger effect = higher value
In short: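 Growth inhibition is read against vehicle-treated controls after compound exposure of the mec2-1 yeast strain, which is defective in DNA damage repair or cell cycle control.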

[3] = NCI Yeast Anticancer Drug Screen. Data for the sgs1 mgt1 strain (AID 161);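 note: 0% = growth of cultures given vehicle only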; settings: S. cerevisiae sgs1 mgt1 strain, stronger effect = higher value
In short: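 Percent growth inhibition was derived by comparing compound-exposed mutant yeast with vehicle-exposed cultures. The strain carries alterations in DNA damage repair.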

[4] = NCI Yeast Anticancer Drug Screen. Data for the cln2 rad14 strain (AID 165);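 note: 0% = growth equal to vehicle treated cultures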; settings: S. cerevisiae cln2 rad14 strain, stronger effect = higher value
In short: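 Growth inhibition, relative to vehicle-treated controls, is the read-out. The test organism is a yeast strain with defined genetic alterations, cln2 rad14.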

[5] = NCI Yeast Anticancer Drug Screen. Data for the bub3 strain (AID 167); settings: S. cerevisiae bub3 mutant strain, stronger effect = higher value
In short: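 Whole-cell yeast assay. The mutant strain was incubated with compounds, and growth inhibition was determined by comparison with vehicle-treated cells.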

[6] = NCI Yeast Anticancer Drug Screen. Data for the mlh1 rad18 strain (AID 175); settings: S. cerevisiae mlh1 rad18 strain growth inhibition, stronger effect = higher value
In short: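 Cells of a genetically altered yeast strain, deficient in DNA damage repair, were treated with compound. Their growth was then compared with that of vehicle-treated cultures to give inhibition.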

[7] = at 5.0 µM (retest, dose inferred, filed as 0.5)
[8] = at 50.0 µM (retest, dose inferred, filed as 5.0)

Measured: growth inhibition

[Cl][Sn]([O][Sn]([Cl])([c]1ccccc1)[CH]1CCCCC1)([c]1ccccc1)[CH]1CCCCC1 (stereo not given)
active: [1]; [8] 97% | [1]; at 50.0 µM 88% | [2]; [8] 99% | [2]; at 50.0 µM 90.3% | [3]; [8] 99% | [3]; at 50.0 µM 90.8% | [4]; [8] 98% | [4]; at 50.0 µM 90.1% | [5]; [8] 99% | [5]; at 50.0 µM 89.6% | [6]; [8] 97% | [6]; at 50.0 µM 92%
inactive: [1]; [7] 6% | [2]; [7] 7% | [3]; [7] 12% | [4]; [7] -11% | [5]; [7] 2% | [6]; [7] 5%

CC[C@@]1(O)C[C@H](OC2CC(N(C)C)C(OC3CC(O)C(OC4CCC(=O)C(C)O4)C(C)O3)C(C)O2)c2c(cc3c(c2O)C(=O)c2c(O)cccc2C3=O)[C@H]1C(=O)OC (stereo not given in full)
active: [1]; [7] 95% | [1]; [8] 97% | [1]; at 50.0 µM 91.2% | [2]; [7] 98% | [2]; [8] 99% | [2]; at 50.0 µM 92.8% | [3]; [7] 92% | [3]; [8] 97% | [3]; at 50.0 µM 91.9% | [4]; [7] 92% | [4]; [8] 98% | [4]; at 50.0 µM 89.2% | [5]; [7] 95% | [5]; [8] 98% | [5]; at 50.0 µM 91.8% | [6]; [7] 97% | [6]; [8] 98% | [6]; at 50.0 µM 92%

CCc1n[nH]c(CC)c1CCCCCCOc1ccc(OC)cc1Cl
active: [1]; at 50.0 µM 83.8% | [2]; [8] 77% | [2]; at 50.0 µM 92.4% | [3]; [8] 73% | [3]; at 50.0 µM 92.2% | [4]; [8] 76% | [4]; at 50.0 µM 89.7% | [5]; [8] 83% | [5]; at 50.0 µM 89.2% | [6]; [8] 73% | [6]; at 50.0 µM 93.7%
inactive: [1]; [7] -8% | [1]; [8] 60% | [2]; [7] -15% | [3]; [7] -3% | [4]; [7] -28% | [5]; [7] -8% | [6]; [7] -11%

CC(C)(C)c1ccc(O)c(O)c1
active: [3]; at 50.0 µM 79.8% | [6]; [8] 75% | [6]; at 50.0 µM 81.2%
inactive: [1]; [7] 2% | [1]; [8] 56% | [1]; at 50.0 µM 63.4% | [2]; [7] 10% | [2]; [8] 51% | [2]; at 50.0 µM 61.6% | [3]; [7] 11% | [3]; [8] 54% | [4]; [7] -1% | [4]; [8] 16% | [4]; at 50.0 µM -8.95% | [5]; [7] -3% | [5]; [8] 23% | [5]; at 50.0 µM 37.6% | [6]; [7] 10%

COC(CO)(OC)c1ccccc1
inactive: [1]; [7] -163% | [1]; [8] -65% | [1]; at 50.0 µM -0.65% | [2]; [7] -50% | [2]; [8] -50% | [2]; at 50.0 µM -2.9% | [3]; [7] -66% | [3]; [8] -49% | [3]; at 50.0 µM -9% | [4]; [7] -63% | [4]; [8] -70% | [4]; at 50.0 µM 25.6% | [5]; [7] -70% | [5]; [8] -71% | [5]; at 50.0 µM -29.1% | [6]; [7] -128% | [6]; [8] -130% | [6]; at 50.0 µM 3.5%

COc1ccc(CCCCI)cc1
inactive: [1]; [7] -4% | [2]; [7] -14% | [3]; [7] -6% | [4]; [7] 2% | [5]; [7] 0% | [6]; [7] 16%
active: [1]; [8] 95% | [1]; at 50.0 µM 94.6% | [2]; [8] 94% | [2]; at 50.0 µM 95.2% | [3]; [8] 97% | [3]; at 50.0 µM 94.2% | [4]; [8] 97% | [4]; at 50.0 µM 96.4% | [5]; [8] 96% | [5]; at 50.0 µM 97% | [6]; [8] 98% | [6]; at 50.0 µM 96.9%

Nc1nc(N)c(N=O)c(Nc2cccc(Br)c2)n1
active: [1]; [8] 98% | [2]; [8] 99% | [3]; [7] 70% | [3]; [8] 98% | [4]; [8] 98% | [4]; at 50.0 µM 76.7% | [5]; [8] 98% | [6]; [8] 98%
inactive: [1]; [7] 57% | [1]; at 50.0 µM 1.15% | [2]; [7] 46% | [2]; at 50.0 µM 13.8% | [3]; at 50.0 µM -6.85% | [4]; [7] 48% | [5]; [7] 50% | [5]; at 50.0 µM 56.1% | [6]; [7] 64% | [6]; at 50.0 µM 5.05%

CC(C)Cc1ccc(C(C)/C=C2\CCC(CN3CCCCC3)C2=O)cc1 (stereo not given)
active: [1]; [7] 93% | [1]; [8] 98% | [1]; at 50.0 µM 92.3% | [2]; [7] 90% | [2]; [8] 99% | [2]; at 50.0 µM 94.2% | [3]; [7] 84% | [3]; [8] 98% | [3]; at 50.0 µM 94.2% | [4]; [7] 80% | [4]; [8] 99% | [4]; at 50.0 µM 92.7% | [5]; [7] 98% | [5]; [8] 98% | [5]; at 50.0 µM 93.2% | [6]; [7] 94% | [6]; [8] 98% | [6]; at 50.0 µM 89.6%

Cn1c(CCC2(C)Cc3ccccc3C(=O)O2)cc2ccccc2c1=O (stereo not given)
active: [3]; [8] 79% | [3]; at 50.0 µM 73.9% | [5]; [8] 86% | [5]; at 50.0 µM 75.3%
inactive: [1]; [7] 3% | [1]; [8] 31% | [1]; at 50.0 µM 55.2% | [2]; [7] -6% | [2]; [8] 48% | [2]; at 50.0 µM 69.7% | [3]; [7] 0% | [4]; [7] -11% | [4]; [8] 27% | [4]; at 50.0 µM 28.4% | [5]; [7] -27% | [6]; [7] 2% | [6]; [8] 48% | [6]; at 50.0 µM 49%

Cc1cc(=O)c2c(ccc3cc4ccccc4cc32)[nH]1
inactive: [1]; [7] -6% | [1]; [8] 41% | [1]; at 50.0 µM 66.8% | [2]; [7] 0% | [2]; [8] 58% | [2]; at 50.0 µM 38.1% | [3]; [7] -16% | [3]; [8] 54% | [3]; at 50.0 µM 45.8% | [4]; [7] -5% | [4]; [8] 17% | [4]; at 50.0 µM 43.8% | [5]; [7] -7% | [5]; [8] 22% | [5]; at 50.0 µM 39.6% | [6]; [7] 14% | [6]; [8] 49% | [6]; at 50.0 µM 59.1%
